Source: PubChem BioAssay AID743449 (Broad Institute, 2014)
About 90 (0.9%) of roughly 9,900 compounds were called active. About 2% were inconclusive and are not listed. The list comes from a sample in which actives are over-represented; it also holds similar structures and randomly drawn compounds. A number with no mark means an inactive call.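 How the source made its calls: active means mean normalized replicate activity at least 50 and at least half of replicates each reaching 50; inconclusive means only one of the two criteria met; inactive means neither criterion met.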

Assay: reduction of CTGF mRNA in DLD1 cells – DLD1 colon cancer cells, RT-qPCR, single point, primary screen (AID 743449);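 further: 0% = neutral control wells and 100% = dasatinib control wells; higher means stronger suppression of CTGF expression like dasatinib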
Details: 24 h, at 12.5 µM, active compounds read high

SMILES | inhibition
O=C([C@H]1N[C@H]2c3cccc(=O)n3C[C@H]2[C@@H]1CO)N1CCCCC1 | -21.1%
O=C(Cc1ccncc1)N1CCCCN2[C@H](C1)[C@H](c1ccc(C#Cc3ccccc3F)cc1)[C@@H]2CO | 104% (active)
C[C@@H]1CN([C@@H](C)CO)C(=O)CCCn2nncc2CO[C@H]1CN(C)C(=O)Oc1cccc2ccccc12 | -0.0735%
O=C(Cc1ccncc1)N1CCCCN2[C@H](CO)[C@@H](c3ccc(C#Cc4ccccc4F)cc3)[C@H]2C1 | 54.3% (active)
O=C(Cc1ccncc1)N1CCCCN2[C@H](C1)[C@@H](c1ccc(C#Cc3ccccc3F)cc1)[C@@H]2CO | 12.4%
COc1cccc(-c2ccc([C@@H]3[C@@H](CO)N4CCCCN(C(=O)Cc5ccncc5)C[C@@H]34)cc2)c1 | 32.9%
O=C(Cc1ccncc1)N1CCCCN2[C@@H](CO)[C@@H](c3ccc(C#Cc4ccccc4F)cc3)[C@@H]2C1 | 27.9%
O=C(Cc1ccncc1)N1CCCCN2[C@H](CO)[C@@H](c3ccc(C#Cc4ccccc4F)cc3)[C@@H]2C1 | 39.4%
COc1ccccc1CN1[C@H](CO)[C@H](c2ccccc2)C12CN(C(=O)Cc1ccccc1)C2 | -16.1%
C/C=C/c1ccc([C@H]2[C@H](CO)N3CCCCN(C(=O)Cc4cccnc4)C[C@@H]23)cc1 | 13.9%
O=C(O)[C@H]1[C@H](CO)[C@H]2Cn3c(ccc(-c4ccncc4)c3=O)[C@@H]1N2S(=O)(=O)c1ccccc1F | -4.67%
C/C=C/c1ccc([C@H]2[C@@H](CO)N3CCCCN(C(=O)Cc4cccnc4)C[C@@H]23)cc1 | -13.7%
O=C(Cc1ccncc1)N1CCCCN2[C@@H](CO)[C@H](c3ccc(C#Cc4ccccc4F)cc3)[C@@H]2C1 | 22.3%
COc1cccc(-c2ccc([C@H]3[C@H]4CN(C(=O)Cc5ccncc5)CCCCN4[C@H]3CO)cc2)c1 | 76.7% (active)
COc1cccc(-c2ccc([C@H]3[C@@H](CO)N4CCCCN(C(=O)Cc5ccncc5)C[C@@H]34)cc2)c1 | 18.9%
